About 79,000 compounds went through this panel and 15% of them were active in at least one assay; those are over-represented in the sample as a whole. Unmarked numbers belong to inactive results. Calls of active or inactive are those of the source. No stated cut-off is given here; in the data, active means growth inhibition above about 70%; inactive means the rest.

The values below come from PubChem BioAssay (NCI).

A short description of experiment [1]: NCI Yeast Anticancer Drug Screen. Data for the rad50 strain (AID 155).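 Further: 0% = growth of vehicle-only cultures of the same strain.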 The note with it: S. cerevisiae rad50 strain growth inhibition; at 50.0 µM; hits give high values. In a few lines:
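Relative growth inhibition (compound vs vehicle) was measured in yeast with a defined repair-gene alteration.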

Experiment [2] in a line: NCI Yeast Anticancer Drug Screen. Data for the mec2-1 strain (AID 157). The note with it: S. cerevisiae mec2-1 strain, at 50.0 µM, hits give high values. In a few lines:
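mec2-1 yeast strain, carrying an alteration in DNA damage repair or cell cycle control, was exposed to compounds; growth inhibition was measured relative to vehicle-treated controls.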

Experiment [3] can be described thus: NCI Yeast Anticancer Drug Screen. Data for the sgs1 mgt1 strain (AID 161).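 Further: 0% = growth of cultures given vehicle only.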 The note with it: S. cerevisiae sgs1 mgt1 strain, at 50.0 µM, hits give high values. In a few lines: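 Compounds are added to genetically altered yeast, and growth is compared with cultures given vehicle alone to give percent inhibition.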
A short description of experiment [4]: NCI Yeast Anticancer Drug Screen. Data for the cln2 rad14 strain (AID 165).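 Further: 0% = growth equal to vehicle treated cultures.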 The note with it: S. cerevisiae cln2 rad14 strain, at 50.0 µM, hits give high values. In short, it runs like this: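 Yeast carrying cln2 and rad14 alterations (cell cycle control and DNA damage repair) were exposed to compounds. Growth inhibition was measured against vehicle-treated controls.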

Experiment [5] in a line: NCI Yeast Anticancer Drug Screen. Data for the bub3 strain (AID 167). The note with it: S. cerevisiae bub3 mutant strain, at 50.0 µM, hits give high values. In short, it runs like this:
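Screening used yeast with an engineered genetic alteration affecting cell cycle control. Compound-exposed cultures were compared with vehicle cultures, and reduced growth was taken as inhibition.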

Experiment [6] can be described thus: NCI Yeast Anticancer Drug Screen. Data for the mlh1 rad18 strain (AID 175). The note with it: S. cerevisiae mlh1 rad18 strain growth inhibition; at 50.0 µM; hits give high values. In a few lines:
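Growth inhibition of the yeast strain was measured after compound exposure and expressed relative to vehicle-treated controls. The strain carries defined defects in DNA damage repair.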

On to `COc1ccc(C2S/C(=C\c3ccccc3)C(=O)N2NC(=O)Cc2ccccc2)cc1` (stereo unspecified), for which the growth inhibition in experiment [1] is -12.8%; in experiment [2] it was -54.2%; in experiment [3], -7.5%; in experiment [4], -69.7%; in experiment [5], -18.6%; in experiment [6], -12%.
Take `Nc1ccc2ccsc2c1`: the growth inhibition in experiment [1] is 1.6%; in experiment [2], -22.7%; in experiment [3] it was 26.2%; in experiment [4] it was 17.1%; in experiment [5] it was 12.9%; in experiment [6], 35.5%.
With `CCc1ccc(NS(=O)(=O)c2ccc3ccccc3c2)cc1`, the growth inhibition in experiment [1] was 96% (active); in experiment [2], 97.5% (active); in experiment [3], 96.9% (active); in experiment [4], 94.6% (active); in experiment [5], 96.5% (active); in experiment [6], 96.4% (active).
Take `COC(=O)C1(CC(=O)CC(=O)CC2(C(=O)OC)NC(=S)NC(=O)C2C#N)NC(=S)NC(=O)C1C#N` (stereo unspecified): the growth inhibition is -17.4% in experiment [1]; 19.9% in experiment [2]; -24.6% in experiment [3]; 4.05% in experiment [4]; 5.55% in experiment [5]; 13.8% in experiment [6].
Take `CC(=O)O[C@]12CCCCC1C1(O)C(O)CCCC[C@H]12` (stereo partly specified): the growth inhibition in experiment [1] is -41.8%; in experiment [2], -62.2%; in experiment [3], -65.5%; in experiment [4], -4.95%; in experiment [5] it was -20.6%; in experiment [6], -31.8%.
For the compound `CC(C)(CCCCC(C)(C)C1NC(=O)N1)C1NC(=O)N1`, the growth inhibition was -42.6% in experiment [1]; -7.4% in experiment [2]; -67.9% in experiment [3]; -46.5% in experiment [4]; -9.1% in experiment [5]; -43.1% in experiment [6].
